Test results reported in PubChem BioAssay AID620 (Sanford-Burnham Center for Chemical Genomics, 2007).
The whole screen tested about 87,000 compounds, of which about 360 (0.41%) were called active. The list comes from a sample in which actives are over-represented; it also holds similar structures and randomly drawn compounds. Values without a mark were called inactive. No stated cut-off is given here; in the data, active means cytotoxicity above about 50%; inactive means the rest.

Test: HT1080 cell viability loss – fluorescence readout (AID 620);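 further: cells exposed to compound overnight then 4 h with Alamar Blue; 0% = vehicle DMSO and 100% = killing control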
Settings: at 10 µM, stronger effect = higher value

SMILES | cytotoxicity
O=C(CSc1nnc(COc2ccc(Cl)cc2)o1)N1c2ccccc2CCc2ccccc21 | 62.4% (active)
O=S(=O)(Nc1nnc(-c2ccccc2)s1)c1ccc(Cl)cc1 | 5.7%
CCOc1ccccc1N1CC(O)=C(c2nc3ccccc3s2)C1=N | 68.7% (active)
CCc1ccc(NC(=O)CCn2ccnc2C)cc1 | -7%
COc1ccc(OC)c(C2CC(=O)c3c([nH]c(C(=O)OC(C)C)c3C)C2)c1 (stereo unspecified) | 10.6%
COc1cc(CNc2ccc3c(c2)CCC3)cc(OC)c1O | -2.4%
CC(=O)Nc1ccccc1-c1nn[nH]n1 | -11.5%
COc1ccc(-c2cc(-c3cccs3)c(C#N)c(SCC(=O)NCc3ccccc3)n2)cc1 | -5.2%
CCOc1cc(/C=N/n2cnnc2)ccc1O | -5%
CCOC(=O)CSC1=C(C#N)C(c2ccc(Cl)cc2)CC(=O)N1 (stereo unspecified) | 2.7%
O=C(OCn1ncc(Br)c(Br)c1=O)c1c(F)cccc1F | 100% (active)
CCOC(=O)c1[nH]c(C)c(C(=O)Nc2ccc(F)cc2)c1C | -9.3%
Cc1noc(C)c1S(=O)(=O)N1CCCC(C(=O)NCc2ccccn2)C1 (stereo unspecified) | 3.9%
Cc1cc(C(=O)OCC(=O)N2CCN(C(=O)c3ccco3)CC2)c(C)n1-c1ccc(F)cc1 | -4.9%
COc1cccc(Oc2cn[nH]c2-c2ccc(OC)cc2O)c1 | 19.1%
CCSc1nnc(NC(=O)c2ccc3c(c2)OCO3)s1 | 55.2% (active)
Cc1cccnc1Nc1nc(-c2ccc(O)c(O)c2)cs1 | 9.2%
COc1ccc(S(=O)(=O)N2c3cc(Cl)ccc3Oc3nc4ccccc4nc32)cc1 | 70.2% (active)
O=C(c1ccco1)N1c2ccccc2Sc2ccccc21 | 0.2%
c1ccc(CCn2c(C3CC3)nc3ccccc32)cc1 | -16.9%
COc1ccc(C2CC(=O)c3cnc(N4CCN(Cc5ccccc5)CC4)nc3C2)cc1 (stereo unspecified) | 22.6%
O=S(=O)(c1ccccc1)N1CCN(S(=O)(=O)c2ccccc2)C1 | -4.1%
CCOc1ccccc1NC(=O)CN(c1ccc(OC)cc1)S(=O)(=O)c1c(C)noc1C | 53.1% (active)
Cn1c(SCC(=O)Nc2ccc3c(c2)OCO3)nnc1-c1cnccn1 | 13.4%

SMILES | cytotoxicity
Cc1ccc(-c2csc3ncn(/N=C/N(C)C)c(=O)c23)o1 | 1.3%
CC(SC(=S)N1CCOCC1)C(=O)O (stereo unspecified) | 7.1%
CCOc1ccccc1NC(=O)Cn1nnc(C(=O)NCc2ccco2)c1N | 56.8% (active)
COc1ccc(Cl)cc1N(CC(=O)Nc1ccccc1C(=O)NCc1ccco1)S(C)(=O)=O | 4.2%
COC(=O)c1ccccc1S(=O)(=O)C(C)(C)C | 7.6%
O=C(CCn1c(=S)[nH]c2ccccc2c1=O)N1CCOCC1 | -2.8%
COc1ccc(C(CC(=O)O)NC(=O)COc2ccc(C)cc2)cc1OC (stereo unspecified) | 4.5%
N#Cc1cccc(Cn2nnc(-c3ccccc3)n2)c1 | 13.7%
CC(=O)N(c1ccc(Cl)cc1)c1c[nH]c2ccccc12 | 3.1%
NC(=O)c1ccccc1OCC(=O)NS(=O)(=O)c1ccc(Cl)cc1 | -12.8%
Cc1cc(NCCO)nc(-n2nc(C)cc2C)n1 | -5.5%
COc1cc2c(C(=O)N3CCN(c4cccc(Cl)c4)CC3)cn(C)c(=O)c2cc1OC | 20.5%
CNC(=O)c1ncnnc1N(C)C(=O)NCc1ccccc1 | -2.1%
O=C(CSc1nc2ccccc2o1)c1ccccc1 | -3.2%
CNc1nc(-c2ccccn2)nnc1-c1ccccc1 | 10.4%
Cc1ccccc1-n1c(SCC(=O)N2CCN(c3ccccc3)CC2)nnc1-c1ccncc1 | -3.7%
CCOc1cc(/C=N/n2cnnc2)cc(Br)c1O | 0.3%
Cc1nn(-c2ccccc2)c(C)c1C(=O)OCC(=O)NCc1ccco1 | -6.6%
CCOc1cc(C(=O)N2CCc3cc(OC)c(OC)cc3C2)ccc1OC(F)F | 59.3% (active)
Cn1nc(-c2ccc(Cl)cc2)nc2c(=O)n(C)c(=O)nc1-2 | 51% (active)
CCN(CC)c1ccc(NC(=O)c2cc(OC)cc(OC)c2)c(C)c1 | 59.7% (active)
Cc1[nH]nc(SCC(=O)N2CCC(C)CC2)c1[N+](=O)[O-] | 0.7%
COCCOC(=O)c1[nH]c2c(c1C)C(=O)CC(c1ccc(F)cc1)C2 (stereo unspecified) | -9%
COc1cccc(-c2nnc3n2N=C(c2cc(OC)ccc2OC)CS3)c1 | 5.5%

SMILES | cytotoxicity
O=C(c1ccc(Cl)c(S(=O)(=O)NCc2ccco2)c1)N1CCN(c2ccccc2F)CC1 | 5.8%
CN1CCN(CCCN2c3ccccc3Sc3ccc(C(F)(F)F)cc32)CC1 | 7.7%
CCC(C(=O)NC1CCCC1)N(Cc1cccs1)C(=O)Cn1nnc(-c2ccc(OC)c(OC)c2)n1 (stereo unspecified) | -0.6%
CCc1c(C)nc2ncnn2c1NCCc1ccc(OC)cc1 | 61.9% (active)
CCC(C)NC(=O)CNS(=O)(=O)c1ccc(C)cc1 (stereo unspecified) | 1.4%
COc1ccccc1-c1nnc2n1N=C(c1ccc(O)c(O)c1)CS2 | 48%
CC(CN1CCCCC1)OC(=O)Cc1ccc(Cl)cc1 (stereo unspecified) | -6.9%
COc1ccc(C(=O)N2CCN(c3cccc(Cl)c3)CC2)cc1 | -4.7%
COc1ccccc1C1CC(=O)Nc2cc3c(cc21)OCCO3 (stereo unspecified) | 52.2% (active)
O=C(CN1CCc2ccccc2C1)Nc1ccc(Br)cc1 | -3.2%
Cc1cc(N2CCN(C(=O)c3ccco3)CC2)n2ncc(-c3ccccc3)c2n1 | 5.6%
COc1cccc(-c2ccc(=O)n(CC(=O)NCCN3CCOCC3)n2)c1 | -0.6%
CCOC(=O)c1ccc2ncc(C(=O)OCC)c(NCc3ccco3)c2c1 | 1.9%
Cn1cc(/C=N/n2cnc3scc(-c4ccc(Cl)cc4)c3c2=O)c2ccccc21 | 57.8% (active)
Clc1ccccc1-c1nnc2sc(-c3ccncc3)nn12 | -1.3%
O=C1C(Cl)=C(Nc2ccccc2O)C(=O)N1c1ccccc1 | -3.8%
N#CC1=C(N)Oc2cc(N)ccc2C1c1ccc(F)cc1 (stereo unspecified) | -0.8%
Nc1nc(SCC(=O)Nc2ccccc2Sc2ccc(Cl)cc2)n[nH]1 | 74.3% (active)
CCC(Oc1ccccc1)C(=O)Nc1nnc(C)s1 (stereo unspecified) | -5.1%
O=C(Cc1n[nH]c(=O)c2ccccc12)OCC(=O)c1ccc2c(c1)OCCO2 | 60.4% (active)
Cc1oc2cc(O)cc(C)c2c(=O)c1-c1cnn(-c2ccccc2)c1 | 33.9%
N#CC1=C2SCC(O)(c3ccccc3)N2C(=O)CC1c1ccccc1F (stereo unspecified) | 4.1%
COc1ccc(NC(=O)Nc2ncccc2C)cc1 | 0.5%
CN(C)/C=C(\C(=O)c1ccc(Cl)cc1)c1nnnn1-c1ccc(Cl)cc1 | 5.8%

SMILES | cytotoxicity
Cc1ccc2nc(NCc3ccccc3)[nH]c2c1 | 63.1% (active)
Cc1cc(C)n(-c2nc3c(c(=O)[nH]c(=O)n3C)n2CCc2ccccc2)n1 | 15.7%
O=C(Nc1ccc(N2CCN(C(=O)c3ccccc3)CC2)c(Cl)c1)c1ccco1 | -4.5%
CSc1ccc2c(c1)N(CCC1CCCCN1C)c1ccccc1S2 (stereo unspecified) | 82.9% (active)
COc1ccc2nc(NC(=O)CCn3cccc3)sc2c1 | 2.1%
COc1ccccc1/C=N/n1c(C)nnc1-n1nc(C)cc1C | 9.8%
CC(C)(C)c1cc(NCCCn2ccnc2)n2ncc(-c3ccc(Cl)cc3)c2n1 | -4.9%
Cc1ccc(C2C(C#N)=C(N)Oc3n[nH]c(C)c32)cc1 (stereo unspecified) | 1.3%
N#CC(c1ccccc1)c1ccc2c(C(F)(F)F)cc(C(F)(F)F)nc2n1 (stereo unspecified) | -4.8%
O=S(=O)(c1cccc(-c2csc(-c3ccccc3)n2)c1)N1CCOCC1 | 2%
COc1ccc(-c2cn3cc(C)ccc3n2)cc1OC | 23%
COc1ccc(-c2cc(C(=O)N3CCN(c4ccccn4)CC3)c3ccccc3n2)cc1 | 3.7%
CC1Cc2ccccc2N1S(=O)(=O)c1ccc2c(c1)n(C)c(=O)c(=O)n2C (stereo unspecified) | -1.8%
Clc1ccc2c(c1)C1=C(C(c3ccncc3)O2)C(c2ccc(Br)cc2)n2ncnc2N1 (stereo unspecified) | 50.7% (active)
COc1ccc2nc3oc(C(=O)N4CCN(c5ccccc5F)CC4)cc3cc2c1 | -0.7%
O=S(=O)(Nc1cccnc1)c1cccc(C(F)(F)F)c1 | 2.9%
CC1CCN(S(=O)(=O)c2ccc3c(c2)C(=NO)c2cc(S(=O)(=O)N4CCC(C)CC4)ccc2-3)CC1 | 4.2%
COc1cc(OC)cc(C(=O)Nc2nc3ccccc3[nH]2)c1 | -1.1%
CCOc1cc(-c2noc(-c3ccncc3)n2)cc(Br)c1OC | -6.4%
CC(=O)N1CCCc2cc(S(=O)(=O)N(CC(C)C)CC(C)C)ccc21 | -25.7%
Cc1ccc(-c2noc(CCCN3C(=O)c4ccccc4C3=O)n2)cc1 | -3.5%
NS(=O)(=O)c1ccc(Nc2nc(-c3ccc4ccccc4c3)cs2)cc1 | -2.9%
COC(=O)CNC(=O)[C@@]1(C)C=C[C@@H](Cc2ccccc2)N1C(C)=O | -25%
O=C(CCl)Nc1cccc(-c2cnc3ccccc3n2)c1 | 98.8% (active)
